# Experimental data as given in the supplement of paper PMC9897528.
# Tested on: Scedosporium aurantiacum CBS 136046
# Test: growth inhibition relative to DMSO control (OD600); higher = more antifungal activity, active = 80 or more; extreme values may be limits of the assay
# Details: 5 µM; 72 h; 37 °C
# 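Also: conidia screened in RPMI 1640 medium under 5% CO2, growth read by spectrophotometer, medium with 0.5% DMSO serving as the untreated reference.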
row,Structure (SMILES),growth inhibition
1,CN1CCN(Cc2ccc(-c3cnc4[nH]cc(-c5ccc6[nH]ccc6c5)c4c3)cc2)CC1,54.5% (inactive)
2,NNC(=O)c1ccncc1,3.54% (inactive)
3,OCCCCn1cnc2c(O)nc(NCc3ccc(Cl)c(Cl)c3)nc21,5.51% (inactive)
4,c1cnc(NCc2ccc(CNc3ncccn3)cc2)nc1,10.1% (inactive)
5,O=C(Cc1ccccc1F)Nc1nc2ccccc2[nH]1,23.9% (inactive)
6,C[Si]1(C)CCN(Cc2cc(-c3ccc(Cl)cc3)n(-c3ccc(Cl)cc3)n2)CC1,10% (inactive)
7,NC(=O)c1cnc2ccc(S(=O)(=O)c3ccccc3)cc2c1Nc1ccc(O)cc1,32.1% (inactive)
8,C[C@@H](c1nc(-c2ccc(C#N)cc2)cs1)[C@](O)(Cn1cncn1)c1ccc(F)cc1F,60.6% (inactive)
9,O=c1oc2ccc(Br)cc2cc1CSc1ncc[nH]1,18.7% (inactive)
10,FC(F)(F)c1cc(C(F)(F)F)c2ccc3nc(-c4nnco4)cn3c2n1,4.29% (inactive)
11,C[C@H](Cn1cnc2c(N)ncnc21)OCP(=O)(O)O,13.7% (inactive)
12,O=[N+]([O-])c1cn(Cc2nc(O)nc(O)c2Br)cn1,20.5% (inactive)
13,C=C[C@]1(C)C[C@@H](OC(=O)CS[C@@H]2C[C@H]3CC[C@@H](C2)N3C)[C@]2(C)[C@H](C)CC[C@]3(CCC(=O)[C@H]32)[C@@H](C)[C@@H]1O,35.7% (inactive)
14,CCOC(=O)N[C@@H]1CC[C@@H]2[C@@H](C1)C[C@H]1C(=O)O[C@H](C)[C@H]1[C@H]2/C=C/c1ccc(-c2cccc(F)c2)cn1,44.3% (inactive)
15,Nc1nc2c(ncn2COCCO)c(=O)[nH]1,11.1% (inactive)
16,Cn1cc(NC(=O)c2cc(NC(=O)c3ccc(/C=C/c4cnc5ccccc5c4)cc3)cn2C)cc1C(=O)NCCN1CCOCC1,0% (inactive)
17,N#CCN1C(=O)COc2cc(F)c(N3C(=O)c4ccccc4C3=O)cc21,0% (inactive)
18,COc1ccc(NS(=O)(=O)c2ccc(Cl)s2)cn1,11.2% (inactive)
19,NC(=O)c1[nH]c2ccc(S(N)(=O)=O)cc2c1-c1ccccc1,34.5% (inactive)
20,CCNC(=O)Nc1cn2c(-c3ncc(CC)cn3)cc(-c3cccnc3)cc2n1,0% (inactive)
21,COc1cc(Cc2cnc(N)nc2N)cc(OC)c1OC,0.169% (inactive)
22,CCC(C)NCC(O)Cn1c2ccc(Cl)cc2c2cc(Cl)ccc21 (configuration not stated),25% (inactive)
